Laboratory results taken from PubChem BioAssay AID504451 (NMMLSC, 2011).
About 80 (4%) of roughly 2,000 compounds were called active. Only a sample is shown. Unmarked numbers belong to inactive results.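 The calls were made as follows: active = aptamer displacement above 40%, near three times the noise of non-fluorescent compounds, on plates passing quality checks; inactive = the rest.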

target: Beta-adrenergic receptor kinase 1 (Homo sapiens) (UniProt P25098); experiment: GRK2 aptamer-displacing inhibitors, retest, confirmation, biochemical, cherry pick 1, bead flow cytometry (AID 504451); conditions: bead-bound GRK2, FAM-aptamer displacement, at 10 µM, stronger effect = higher value;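 also: negative values mostly reflect intrinsic compound fluorescence rather than true enhancement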
Sequence (P25098 whole entry, looked up): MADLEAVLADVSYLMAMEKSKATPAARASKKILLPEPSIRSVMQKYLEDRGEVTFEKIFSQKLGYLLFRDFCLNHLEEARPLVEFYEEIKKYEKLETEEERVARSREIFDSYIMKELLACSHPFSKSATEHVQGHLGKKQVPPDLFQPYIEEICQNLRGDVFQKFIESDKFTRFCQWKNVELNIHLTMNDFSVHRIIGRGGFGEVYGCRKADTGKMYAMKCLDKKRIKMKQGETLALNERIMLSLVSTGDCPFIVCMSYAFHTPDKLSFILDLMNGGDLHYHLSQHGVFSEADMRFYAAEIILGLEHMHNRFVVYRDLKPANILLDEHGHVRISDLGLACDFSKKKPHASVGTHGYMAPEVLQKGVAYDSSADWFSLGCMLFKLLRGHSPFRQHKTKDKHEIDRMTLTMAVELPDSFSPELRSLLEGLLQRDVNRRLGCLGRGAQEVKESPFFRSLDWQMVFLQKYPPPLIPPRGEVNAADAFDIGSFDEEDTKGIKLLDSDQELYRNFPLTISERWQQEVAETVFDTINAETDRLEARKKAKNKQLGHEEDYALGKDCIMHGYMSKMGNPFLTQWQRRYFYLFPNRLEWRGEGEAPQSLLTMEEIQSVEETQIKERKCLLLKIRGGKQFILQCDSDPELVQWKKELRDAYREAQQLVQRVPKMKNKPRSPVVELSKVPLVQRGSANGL

Row | SMILES | aptamer displacement
1 | O=C(COc1ccccc1)NCCc1nc2ccccc2[nH]1 | 22.4%
2 | O=C(NCc1ccccc1)c1cccc(NC(=O)C2CCCCC2)c1 | 0.14%
3 | Cc1nc(C(=O)NCc2ccccc2)sc1C1(C)CC(c2cccnc2)=NO1 (configuration not stated) | -1.29%
4 | Cc1cc(C(=O)NC2CCN(Cc3ccccc3)CC2)n[nH]1 | -6.63%
5 | O=C(Nc1ccc(-c2nnc(-c3ccccc3)o2)cc1)c1ccc(Br)o1 | 0.23%
6 | O=c1[nH]c(SCc2ccccc2)nnc1-c1ccccc1 | -4.45%
7 | Cc1ccccc1CN1CCN(CC(=O)NCc2ccccn2)C1=O | 0.03%
8 | CCOC(=O)c1sc2nc(CSc3ccccc3)[nH]c(=O)c2c1C | -0.46%
9 | Cc1ccc(-c2nn(-c3ccccc3)cc2/C=C2\SC(=S)N(CCCCCC(=O)O)C2=O)o1 | -4.86%
10 | CC(=O)N1CC[n+]2c(-c3ccc([N+](=O)[O-])cc3)csc21 | -2.74%
11 | CNS(=O)(=O)c1cccc(C(=O)NCC2CCCCC2)c1 | 3.13%
12 | O=C(NCC12CC3CC(C1)CC(CNC(=O)N1CCCC1)(C3)C2)N1CCCC1 | -0.31%
13 | CN(Cc1ccccc1)C(=O)c1cccc(C(=O)N(C)Cc2ccccc2)c1 | -0.51%
14 | O=C(NNc1ncnc2c1cnn2-c1ccccc1)c1ccco1 | -5.21%
15 | CC(NC(=O)C1CCCN(S(=O)(=O)c2ccc(-n3cnnn3)cc2)C1)c1ccc(F)cc1 (configuration not stated) | 1.56%
16 | CN/C(=C\[N+](=O)[O-])NCCSCc1csc(CN(C)C)n1 | 1.33%
17 | CCCc1nc2ccccc2c(=O)n1NC(=O)c1c(O)c2ccccc2[nH]c1=O | -0.69%
18 | Cc1csc(=O)n1CC(=O)OCC(=O)N(CC(C)C)c1c(N)n(Cc2ccccc2)c(=O)[nH]c1=O | -4.19%
19 | Cc1nn(Cc2ccc(F)cc2)c(C)c1NC(=O)c1noc2c1CCc1ccccc1-2 | 12.1%

Row | SMILES | aptamer displacement
20 | COc1ccc(Nc2nc(-c3cccnc3)nc3ccccc23)cn1 | 4.02%
21 | O=C(Nc1nnc(-c2ccccc2)o1)c1cccc(S(=O)(=O)N2CCOCC2)c1 | -3.8%
22 | O=C(c1ccc(Cl)cc1)c1ccc(OCC(O)CN2CCCCC2)cc1 (configuration not stated) | -0.78%
23 | O=C(NCc1ccccc1Cl)c1ccc2c(=O)n(CC3CCCO3)c(=S)[nH]c2c1 (configuration not stated) | -1.07%
24 | O=C(c1cnn(-c2ccc(Cl)cc2)c1)c1ccccc1O | 0.64%
25 | COc1ccc(Cl)cc1NC(=O)CCS(=O)(=O)c1cc2c(cc1C)NC(=O)CO2 | 1.91%
26 | CSc1ccc(/C=C2\NC(=O)NC2=O)cc1 | -11.5%
27 | CC(C)CN(C(=O)c1cccc(S(=O)(=O)N2CCCCC2)c1)C1CCS(=O)(=O)C1 (configuration not stated) | 0.16%
28 | O=C(c1cc2cc(F)ccc2[nH]1)N1CCN(c2ccc(F)cc2)CC1 | -3.05%
29 | COCCCNC(=O)CNC(=O)c1nn(-c2ccc(OC)cc2)c(=O)c2ccccc12 | -4.54%
30 | COC(=O)c1ccc(C)c(NC(=O)C2CC(=O)N(C3CCCC(C)C3C)C2)c1 (configuration not stated) | -1.41%
31 | Cc1cc2cc(CNC(=O)c3cccs3)ccc2[nH]1 | 11.7%
32 | COc1ccc(NC(=O)CN(C)C(=O)c2cc(-c3ccc(C)o3)nc3ccccc23)cc1 | 1.02%
33 | Cc1cccc(NC(=O)C2CCCN(C(=O)NCc3ccccc3)C2)c1C (configuration not stated) | -2.02%
34 | Cc1ccc(C(CNC(=O)Nc2cccc(C)c2)N2CCN(C)CC2)cc1 (configuration not stated) | -1.91%
35 | O=C(NC(=O)c1cc(OCC(F)(F)F)ccc1OCC(F)(F)F)Nc1ccccc1 | 2.33%
36 | CCN1C(=O)[C@H]2[C@@H](c3ccc(-c4ccc(OC)cc4)cc3)N[C@@](Cc3ccccc3)(C(=O)OC)[C@H]2C1=O | -7.18%
37 | COc1cccc(CN(C)CC(=O)Nc2sc3c(c2C#N)CCC3)c1 | -0.98%
38 | NC(=O)C1CCN(C(=O)c2ccc3c(=O)n(Cc4cccc(Br)c4)c(=S)[nH]c3c2)CC1 | 2.04%

Row | SMILES | aptamer displacement
39 | COc1cc(C(=O)OCC(=O)N(CC(C)C)C2CCS(=O)(=O)C2)ccc1OCC(C)C (configuration not stated) | -1.87%
40 | CCCCn1nc(C(=O)OCC(=O)Nc2sccc2C(N)=O)c2ccccc2c1=O | -3.95%
41 | CCOC(=O)C1CCCN(Cc2nc(N)nc(Nc3ccc(C)cc3)n2)C1 (configuration not stated) | 0.86%
42 | Cc1ccc(S(=O)(=O)CCC(=O)Nc2nnc(CC(C)C)s2)cc1 | 2.47%
43 | CCN1/C(=C/c2ccc3ccc(C)cc3[n+]2CC)Sc2ccccc21 | 65.9% (active)
44 | COc1ccc(-n2nc(C(=O)NCC(=O)N3CCCCCC3)c3ccccc3c2=O)cc1Cl | -1.64%
45 | COCCn1c(C)cc(C(=O)CN2c3cccc4cccc(c34)S2(=O)=O)c1C | 5.59%
46 | O=C1C2N=NN(CC(=O)N3N=C(c4cccc5ccccc45)CC3c3ccccc3)C2C(=O)N1c1ccccc1 (configuration not stated) | 0.13%
47 | CSc1nc2ccccc2c(=O)n1Cc1ccc(F)cc1 | 1.65%
48 | O=C(CCS(=O)(=O)c1ccc(Br)cc1)NCCc1ccc(Cl)cc1 | 28%
49 | OC(CN=c1sc2ccccc2n1CC(O)COc1ccccc1)COc1ccccc1 (configuration not stated) | 1.11%
50 | COc1cc(C(=O)NCc2ccc3c(c2)cc(C)n3C)cc(OC)c1OC | 0.16%
51 | COc1ccc(C(=O)NCCNc2ccc([N+](=O)[O-])cn2)cc1 | -0.48%
52 | Cc1ccccc1-c1nnn(CC(=O)c2ccc(S(=O)(=O)N3CCCC3)cc2)n1 | -1.24%
53 | Cn1c(=O)c2c(nc(N3CCOCC3)n2CCNC2=NCCC2)n(C)c1=O | 5.84%
54 | Cc1nc(Nc2ccccc2F)c2nnn(Cc3ccccc3Cl)c2n1 | 0.75%
55 | O=C(Oc1ccc(Br)cc1)c1cccnc1 | -1.31%
56 | CCOc1ccccc1C(=O)NCc1ccco1 | -1.88%
57 | O=C(CCNC(=O)c1ccccc1)NN=Cc1ccc(Br)o1 | 8.12%
